According to ChEMBL document CHEMBL2218924, “A broad activity screen in support of a chemogenomic map for kinase signalling research and drug discovery” (Biochem J, 2013):

Columns and labels:
[1] = target: T1, Dual specificity mitogen-activated protein kinase kinase 6 (Homo sapiens) (UniProt P52564); conditions: at 1 µM
T1 sequence (whole entry): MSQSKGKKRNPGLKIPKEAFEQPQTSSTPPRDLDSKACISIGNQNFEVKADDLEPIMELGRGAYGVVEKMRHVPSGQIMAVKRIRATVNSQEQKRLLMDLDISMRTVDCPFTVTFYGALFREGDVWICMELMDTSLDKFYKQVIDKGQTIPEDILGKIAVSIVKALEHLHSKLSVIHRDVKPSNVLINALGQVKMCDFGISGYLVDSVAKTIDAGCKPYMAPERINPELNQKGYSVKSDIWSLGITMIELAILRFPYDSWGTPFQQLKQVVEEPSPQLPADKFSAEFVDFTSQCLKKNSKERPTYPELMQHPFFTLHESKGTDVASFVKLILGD

[2] = target: T1, Dual specificity mitogen-activated protein kinase kinase 6 (Homo sapiens); conditions: at 10 µM
[3] = target: T2, Dual specificity mitogen-activated protein kinase kinase 7 (Homo sapiens) (UniProt O14733); conditions: at 1 µM
T2 sequence (whole entry): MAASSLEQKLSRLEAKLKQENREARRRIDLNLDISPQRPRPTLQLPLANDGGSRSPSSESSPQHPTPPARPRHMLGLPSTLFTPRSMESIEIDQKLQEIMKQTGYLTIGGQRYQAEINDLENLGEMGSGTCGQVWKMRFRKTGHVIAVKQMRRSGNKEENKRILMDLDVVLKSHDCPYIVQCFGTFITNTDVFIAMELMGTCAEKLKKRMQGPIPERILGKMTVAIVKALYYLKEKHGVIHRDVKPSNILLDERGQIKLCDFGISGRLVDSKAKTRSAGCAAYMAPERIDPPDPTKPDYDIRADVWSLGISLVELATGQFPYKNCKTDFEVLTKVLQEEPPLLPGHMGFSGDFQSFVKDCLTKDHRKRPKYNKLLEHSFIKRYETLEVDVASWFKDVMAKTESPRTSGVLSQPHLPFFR

[4] = target: T2, Dual specificity mitogen-activated protein kinase kinase 7 (Homo sapiens); conditions: at 10 µM
[5] = target: Myosin light chain kinase, smooth muscle (Homo sapiens) (UniProt Q15746); conditions: at 1 µM
[6] = target: Myosin light chain kinase, smooth muscle (Homo sapiens) (UniProt Q15746); conditions: at 10 µM
[7] = target: Mitogen-activated protein kinase kinase kinase 9 (Homo sapiens) (UniProt P80192); conditions: at 1 µM
[8] = target: Mitogen-activated protein kinase kinase kinase 9 (Homo sapiens) (UniProt P80192); conditions: at 10 µM
[9] = target: Serine/threonine-protein kinase MRCK alpha (Homo sapiens) (UniProt Q5VT25); conditions: at 1 µM
[10] = target: Serine/threonine-protein kinase MRCK alpha (Homo sapiens) (UniProt Q5VT25); conditions: at 10 µM

Sequence of Serine/threonine-protein kinase MRCK alpha (Homo sapiens) (Q5VT25 whole entry): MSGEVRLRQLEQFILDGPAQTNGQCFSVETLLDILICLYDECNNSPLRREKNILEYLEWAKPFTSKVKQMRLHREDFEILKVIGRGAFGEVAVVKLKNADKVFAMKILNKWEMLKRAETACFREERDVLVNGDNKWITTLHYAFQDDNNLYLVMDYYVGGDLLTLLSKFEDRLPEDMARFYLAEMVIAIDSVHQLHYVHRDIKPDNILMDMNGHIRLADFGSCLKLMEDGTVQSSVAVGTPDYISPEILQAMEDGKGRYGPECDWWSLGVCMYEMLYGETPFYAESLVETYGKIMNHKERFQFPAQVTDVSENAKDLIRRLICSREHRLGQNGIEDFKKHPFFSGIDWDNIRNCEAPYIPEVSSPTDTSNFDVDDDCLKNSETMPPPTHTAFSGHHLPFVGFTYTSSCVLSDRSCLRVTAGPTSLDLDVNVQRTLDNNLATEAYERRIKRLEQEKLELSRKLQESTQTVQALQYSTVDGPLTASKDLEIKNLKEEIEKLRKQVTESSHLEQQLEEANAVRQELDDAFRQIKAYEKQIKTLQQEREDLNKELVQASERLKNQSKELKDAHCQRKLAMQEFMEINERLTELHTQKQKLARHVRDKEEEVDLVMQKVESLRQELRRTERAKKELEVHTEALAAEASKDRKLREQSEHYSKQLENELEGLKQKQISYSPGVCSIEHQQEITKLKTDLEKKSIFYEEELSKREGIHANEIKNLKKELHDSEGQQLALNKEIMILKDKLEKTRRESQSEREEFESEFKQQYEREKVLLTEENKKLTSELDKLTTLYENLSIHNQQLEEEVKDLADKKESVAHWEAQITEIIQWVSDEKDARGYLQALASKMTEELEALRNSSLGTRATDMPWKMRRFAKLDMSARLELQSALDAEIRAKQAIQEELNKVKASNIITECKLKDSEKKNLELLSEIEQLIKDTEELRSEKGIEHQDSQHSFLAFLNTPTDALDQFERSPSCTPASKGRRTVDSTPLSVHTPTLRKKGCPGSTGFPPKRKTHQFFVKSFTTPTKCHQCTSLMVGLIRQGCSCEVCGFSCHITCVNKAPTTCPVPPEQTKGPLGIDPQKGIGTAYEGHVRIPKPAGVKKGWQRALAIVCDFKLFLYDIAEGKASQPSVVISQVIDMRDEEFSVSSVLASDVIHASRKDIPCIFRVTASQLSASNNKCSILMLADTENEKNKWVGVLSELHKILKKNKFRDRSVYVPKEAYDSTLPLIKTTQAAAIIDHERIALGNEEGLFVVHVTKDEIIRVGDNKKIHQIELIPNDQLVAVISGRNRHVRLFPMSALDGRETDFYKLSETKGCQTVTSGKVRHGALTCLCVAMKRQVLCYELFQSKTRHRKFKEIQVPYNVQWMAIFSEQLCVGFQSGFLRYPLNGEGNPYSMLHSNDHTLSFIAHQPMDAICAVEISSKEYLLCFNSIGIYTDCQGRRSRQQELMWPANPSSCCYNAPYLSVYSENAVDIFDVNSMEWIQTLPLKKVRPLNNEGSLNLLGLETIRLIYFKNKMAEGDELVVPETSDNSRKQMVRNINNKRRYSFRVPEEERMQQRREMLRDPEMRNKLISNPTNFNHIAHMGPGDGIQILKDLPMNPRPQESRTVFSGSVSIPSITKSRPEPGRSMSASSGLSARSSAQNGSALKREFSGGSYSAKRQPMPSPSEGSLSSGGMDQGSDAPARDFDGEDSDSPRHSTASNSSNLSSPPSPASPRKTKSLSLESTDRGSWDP
Sequence of Myosin light chain kinase, smooth muscle (Homo sapiens) (Q15746 whole entry): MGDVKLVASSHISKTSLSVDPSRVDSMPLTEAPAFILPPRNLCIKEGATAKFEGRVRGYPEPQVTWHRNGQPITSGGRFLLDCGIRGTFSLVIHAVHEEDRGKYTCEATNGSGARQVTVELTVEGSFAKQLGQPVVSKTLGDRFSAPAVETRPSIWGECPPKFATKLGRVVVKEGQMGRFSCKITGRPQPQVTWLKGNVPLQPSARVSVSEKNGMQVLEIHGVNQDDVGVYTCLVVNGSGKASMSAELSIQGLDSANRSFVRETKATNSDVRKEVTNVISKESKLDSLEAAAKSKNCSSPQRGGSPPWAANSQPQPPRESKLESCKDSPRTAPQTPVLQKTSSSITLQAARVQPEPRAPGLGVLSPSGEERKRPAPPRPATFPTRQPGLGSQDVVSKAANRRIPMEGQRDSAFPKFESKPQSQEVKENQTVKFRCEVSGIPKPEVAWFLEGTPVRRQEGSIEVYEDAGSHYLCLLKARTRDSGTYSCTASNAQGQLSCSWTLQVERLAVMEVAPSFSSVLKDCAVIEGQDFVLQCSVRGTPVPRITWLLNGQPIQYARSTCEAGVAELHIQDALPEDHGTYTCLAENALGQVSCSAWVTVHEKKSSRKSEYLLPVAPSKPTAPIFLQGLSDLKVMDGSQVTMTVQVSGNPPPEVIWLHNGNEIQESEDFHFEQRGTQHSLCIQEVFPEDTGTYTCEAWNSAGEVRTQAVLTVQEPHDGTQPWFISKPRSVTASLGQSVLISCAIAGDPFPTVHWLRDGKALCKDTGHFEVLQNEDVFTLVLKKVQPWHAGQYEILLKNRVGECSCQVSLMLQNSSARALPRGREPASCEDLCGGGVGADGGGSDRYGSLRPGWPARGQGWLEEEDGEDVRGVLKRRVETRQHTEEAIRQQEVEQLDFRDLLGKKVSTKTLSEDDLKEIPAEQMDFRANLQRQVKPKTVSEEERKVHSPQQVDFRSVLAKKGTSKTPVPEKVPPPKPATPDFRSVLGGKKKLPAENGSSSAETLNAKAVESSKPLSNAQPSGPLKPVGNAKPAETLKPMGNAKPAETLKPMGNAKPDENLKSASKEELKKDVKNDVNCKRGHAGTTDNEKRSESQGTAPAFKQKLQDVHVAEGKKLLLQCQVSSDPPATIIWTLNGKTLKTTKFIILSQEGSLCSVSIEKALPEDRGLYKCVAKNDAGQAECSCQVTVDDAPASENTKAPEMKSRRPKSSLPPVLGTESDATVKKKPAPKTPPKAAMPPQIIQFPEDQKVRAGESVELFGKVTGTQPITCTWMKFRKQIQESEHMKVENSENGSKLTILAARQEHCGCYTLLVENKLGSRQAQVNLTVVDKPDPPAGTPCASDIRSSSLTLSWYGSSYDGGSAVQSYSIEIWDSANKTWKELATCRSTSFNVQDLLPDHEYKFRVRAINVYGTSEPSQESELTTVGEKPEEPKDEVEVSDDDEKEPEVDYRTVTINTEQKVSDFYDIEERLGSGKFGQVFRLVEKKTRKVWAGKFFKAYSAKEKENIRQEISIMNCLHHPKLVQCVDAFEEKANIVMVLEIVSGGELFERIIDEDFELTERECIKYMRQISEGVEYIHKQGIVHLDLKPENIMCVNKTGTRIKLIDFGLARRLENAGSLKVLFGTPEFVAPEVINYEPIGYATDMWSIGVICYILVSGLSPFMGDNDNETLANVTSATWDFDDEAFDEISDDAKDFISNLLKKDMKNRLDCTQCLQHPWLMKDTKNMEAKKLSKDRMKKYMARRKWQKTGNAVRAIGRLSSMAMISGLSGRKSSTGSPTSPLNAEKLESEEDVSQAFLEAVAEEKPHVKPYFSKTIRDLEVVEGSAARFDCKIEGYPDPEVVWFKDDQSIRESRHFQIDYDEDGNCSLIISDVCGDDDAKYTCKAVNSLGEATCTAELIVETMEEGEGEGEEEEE
Sequence of Mitogen-activated protein kinase kinase kinase 9 (Homo sapiens) (P80192 whole entry, looked up): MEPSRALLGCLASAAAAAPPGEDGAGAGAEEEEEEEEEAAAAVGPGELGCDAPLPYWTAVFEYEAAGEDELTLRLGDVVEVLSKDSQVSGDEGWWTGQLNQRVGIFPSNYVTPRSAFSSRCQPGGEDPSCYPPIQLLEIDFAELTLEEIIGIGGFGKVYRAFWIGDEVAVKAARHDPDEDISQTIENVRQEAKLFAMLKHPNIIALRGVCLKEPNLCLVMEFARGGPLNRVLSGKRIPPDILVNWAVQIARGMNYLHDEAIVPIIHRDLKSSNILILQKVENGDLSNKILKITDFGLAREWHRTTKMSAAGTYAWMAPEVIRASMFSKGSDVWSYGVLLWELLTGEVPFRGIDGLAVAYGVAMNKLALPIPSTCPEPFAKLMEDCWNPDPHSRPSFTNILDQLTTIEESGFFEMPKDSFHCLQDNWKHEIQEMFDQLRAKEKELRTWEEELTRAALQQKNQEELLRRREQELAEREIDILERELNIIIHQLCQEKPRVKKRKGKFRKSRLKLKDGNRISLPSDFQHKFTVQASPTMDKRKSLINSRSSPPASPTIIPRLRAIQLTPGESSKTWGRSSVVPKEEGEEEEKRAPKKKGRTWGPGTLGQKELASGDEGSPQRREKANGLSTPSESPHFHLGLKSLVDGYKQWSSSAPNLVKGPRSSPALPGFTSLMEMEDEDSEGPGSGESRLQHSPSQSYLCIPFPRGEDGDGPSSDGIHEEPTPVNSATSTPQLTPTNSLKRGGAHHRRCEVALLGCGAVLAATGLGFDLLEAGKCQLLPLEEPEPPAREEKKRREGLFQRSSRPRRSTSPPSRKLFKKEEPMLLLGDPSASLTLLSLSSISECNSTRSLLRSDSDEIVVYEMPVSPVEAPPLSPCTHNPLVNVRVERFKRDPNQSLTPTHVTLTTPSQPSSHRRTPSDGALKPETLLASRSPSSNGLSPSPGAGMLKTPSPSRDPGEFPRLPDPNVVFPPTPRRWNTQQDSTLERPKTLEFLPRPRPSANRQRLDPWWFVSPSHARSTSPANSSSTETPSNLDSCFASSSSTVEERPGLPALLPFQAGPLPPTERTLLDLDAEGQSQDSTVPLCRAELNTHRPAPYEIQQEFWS

## CO[C@@H]1[C@H](N(C)C(=O)c2ccccc2)C[C@H]2O[C@]1(C)n1c3ccccc3c3c4c(c5c6ccccc6n2c5c31)C(=O)NC4
[1]
  residual activity: 52%
[2]
  residual activity: 58%
[3]
  residual activity: 111%
[4]
  residual activity: 135%
[5]
  residual activity: 13%
[6]
  residual activity: 10%
[7]
  residual activity: 1%
[8]
  residual activity: 1%
[9]
  residual activity: 93%
[10]
  residual activity: 102%

## CC(C)n1cnc2/c(=N/c3cccc(Cl)c3)nc(NCCO)[nH]c21
[1]
  residual activity: 73%
[2]
  residual activity: 49%
[3]
  residual activity: 80%
[4]
  residual activity: 93%
[5]
  residual activity: 90%
[6]
  residual activity: 30%
[7]
  residual activity: 11%
[8]
  residual activity: 1%
[9]
  residual activity: 108%
[10]
  residual activity: 98%

## CN(C)c1ccc(/C=C2\C(=O)Nc3ccccc32)cc1
[1]
  residual activity: 97%
[2]
  residual activity: 91%
[3]
  residual activity: 91%
[4]
  residual activity: 84%
[5]
  residual activity: 77%
[6]
  residual activity: 56%
[7]
  residual activity: 39%
[8]
  residual activity: 16%
[9]
  residual activity: 113%
[10]
  residual activity: 105%

## c1ccc(-c2n[nH]c3c2oc2ccccc23)cc1
[1]
  residual activity: 76%
[2]
  residual activity: 89%
[3]
  residual activity: 87%
[4]
  residual activity: 67%
[5]
  residual activity: 66%
[6]
  residual activity: 64%
[7]
  residual activity: 69%
[8]
  residual activity: 39%
[9]
  residual activity: 92%
[10]
  residual activity: 116%

## O=C1NC(=O)c2cc(Nc3ccc(F)cc3)c(Nc3ccc(F)cc3)cc21
[1]
  residual activity: 72%
[2]
  residual activity: 58%
[3]
  residual activity: 98%
[4]
  residual activity: 97%
[5]
  residual activity: 55%
[6]
  residual activity: 70%
[7]
  residual activity: 86%
[8]
  residual activity: 75%
[9]
  residual activity: 100%
[10]
  residual activity: 111%

## COc1cc2ncnc(N3CCN(C(=O)Nc4ccc(Oc5ccccc5)cc4)CC3)c2cc1OC
[1]
  residual activity: 87%
[2]
  residual activity: 81%
[3]
  residual activity: 144%
[4]
  residual activity: 111%
[5]
  residual activity: 77%
[6]
  residual activity: 97%
[7]
  residual activity: 87%
[8]
  residual activity: 91%

## Nc1cccc(-c2cc3c(Oc4cccc(O)c4)ncnc3[nH]2)c1
[1]
  residual activity: 74%
[2]
  residual activity: 20%
[3]
  residual activity: 80%
[4]
  residual activity: 70%
[5]
  residual activity: 85%
[6]
  residual activity: 25%
[7]
  residual activity: 7%
[8]
  residual activity: 1%
[9]
  residual activity: 123%

## CO[C@H]1[C@@H](OC)C[C@H](C)[C@@H](OC)C2=CC(=O)C=C(NC(=O)/C(C)=C/C=C/[C@H](OC)[C@@H](OC(N)=O)/C(C)=C/[C@@H]1C)C2=O
[1]
  residual activity: 72%
[2]
  residual activity: 99%
[3]
  residual activity: 92%
[4]
  residual activity: 88%
[5]
  residual activity: 98%
[6]
  residual activity: 90%
[7]
  residual activity: 92%
[8]
  residual activity: 99%
[9]
  residual activity: 114%
[10]
  residual activity: 92%

## Oc1ccc(Nc2nc(-c3ccc(Cl)cc3)cs2)cc1
[1]
  residual activity: 82%
[2]
  residual activity: 52%
[3]
  residual activity: 91%
[4]
  residual activity: 93%
[5]
  residual activity: 118%
[6]
  residual activity: 56%
[7]
  residual activity: 92%
[8]
  residual activity: 36%
[9]
  residual activity: 118%
[10]
  residual activity: 135%

## Oc1n[nH]c2nnc(-c3c(-c4ccccc4)nn4ccccc34)cc12
[1]
  residual activity: 126%
[2]
  residual activity: 89%
[3]
  residual activity: 95%
[4]
  residual activity: 101%
[5]
  residual activity: 84%
[6]
  residual activity: 52%
[7]
  residual activity: 89%
[8]
  residual activity: 48%
[9]
  residual activity: 94%
[10]
  residual activity: 79%

## Nc1n[nH]c2nnc(-c3c(-c4ccccc4)nn4ccccc34)cc12
[1]
  residual activity: 104%
[2]
  residual activity: 65%
[3]
  residual activity: 88%
[4]
  residual activity: 70%
[5]
  residual activity: 113%
[6]
  residual activity: 74%
[7]
  residual activity: 86%
[8]
  residual activity: 31%
[9]
  residual activity: 111%
[10]
  residual activity: 98%

## N#Cc1cnc2cnc(NCc3cccnc3)cc2c1Nc1ccc(F)c(Cl)c1
[1]
  residual activity: 10%
[2]
  residual activity: 7%
[3]
  residual activity: 83%
[4]
  residual activity: 74%
[5]
  residual activity: 69%
[6]
  residual activity: 46%
[7]
  residual activity: 99%
[8]
  residual activity: 99%
[9]
  residual activity: 14%
[10]
  residual activity: 9%

## CNc1cc2c(Nc3cccc(Br)c3)ncnc2cn1
[1]
  residual activity: 72%
[2]
  residual activity: 79%
[3]
  residual activity: 100%
[4]
  residual activity: 93%
[5]
  residual activity: 55%
[6]
  residual activity: 49%
[7]
  residual activity: 68%
[8]
  residual activity: 53%
[9]
  residual activity: 98%
[10]
  residual activity: 101%

## NC(=O)c1ccc2[nH]c(-c3ccc(Oc4ccc(Cl)cc4)cc3)nc2c1
[1]
  residual activity: 91%
[2]
  residual activity: 94%
[3]
  residual activity: 94%
[4]
  residual activity: 103%
[5]
  residual activity: 93%
[6]
  residual activity: 96%
[7]
  residual activity: 89%
[8]
  residual activity: 34%
[9]
  residual activity: 113%
[10]
  residual activity: 127%

## CCN(CC)CCCCN1c2ccccc2Oc2ccc(Cl)cc21
[1]
  residual activity: 99%
[2]
  residual activity: 119%
[3]
  residual activity: 120%
[4]
  residual activity: 118%
[5]
  residual activity: 79%
[6]
  residual activity: 102%
[7]
  residual activity: 93%
[8]
  residual activity: 102%
[9]
  residual activity: 133%
[10]
  residual activity: 119%

## c1ccc(-c2n[nH]cc2-c2ccnc3ccccc23)nc1
[1]
  residual activity: 75%
[2]
  residual activity: 48%
[4]
  residual activity: 87%
[5]
  residual activity: 77%
[6]
  residual activity: 97%
[7]
  residual activity: 100%
[8]
  residual activity: 103%
[9]
  residual activity: 102%
[10]
  residual activity: 100%

## C[C@@H](N)[C@H]1CC[C@H](C(=O)Nc2ccncc2)CC1
[1]
  residual activity: 101%
[2]
  residual activity: 99%
[3]
  residual activity: 107%
[4]
  residual activity: 121%
[7]
  residual activity: 105%
[8]
  residual activity: 101%
[9]
  residual activity: 98%
[10]
  residual activity: 84%

## CN(C)CCCn1cc(C2=C(c3c[nH]c4ccccc34)C(=O)NC2=O)c2ccccc21
[3]
  residual activity: 79%
[5]
  residual activity: 20%
[6]
  residual activity: 7%
[7]
  residual activity: 58%
[8]
  residual activity: 13%
[9]
  residual activity: 115%
[10]
  residual activity: 76%

## COc1ccc(S(=O)(=O)N(CCO)c2ccccc2CN(C)C/C=C/c2ccc(Cl)cc2)cc1
[1]
  residual activity: 99%
[2]
  residual activity: 74%
[3]
  residual activity: 101%
[4]
  residual activity: 73%
[5]
  residual activity: 97%
[6]
  residual activity: 41%
[7]
  residual activity: 99%
[8]
  residual activity: 92%
[9]
  residual activity: 119%
[10]
  residual activity: 113%

## Cc1cc2ncc(-c3ccccc3)nc2cc1C
[1]
  residual activity: 86%
[2]
  residual activity: 106%
[3]
  residual activity: 76%
[4]
  residual activity: 93%
[5]
  residual activity: 77%
[6]
  residual activity: 96%
[7]
  residual activity: 92%
[8]
  residual activity: 102%
[10]
  residual activity: 81%

## O=C1NC(=O)c2c1c1c3ccccc3[nH]c1c1[nH]c3cc(Br)ccc3c21
[1]
  residual activity: 94%
[2]
  residual activity: 87%
[3]
  residual activity: 87%
[4]
  residual activity: 86%
[5]
  residual activity: 27%
[6]
  residual activity: 37%
[7]
  residual activity: 85%
[8]
  residual activity: 31%
[9]
  residual activity: 87%
[10]
  residual activity: 88%
